Data published in PubChem BioAssay (NCI).
The panel holds about 79,000 compounds, 15% with a hit somewhere; the sample as a whole holds those more often. Active and inactive are the calls of the source. Cut-off read from the data, not from the text of the source: active = growth inhibition above about 70%; inactive = the rest.

Experiment: NCI Yeast Anticancer Drug Screen. Data for the cln2 rad14 strain (AID 165);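 note: 0% = growth equal to vehicle treated cultures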
Conditions: S. cerevisiae cln2 rad14 strain, at 50.0 µM, hits give high values
Method in brief: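 Yeast strain cln2 rad14, bearing defects in cell cycle control and DNA repair, serves as the test system; values reflect growth inhibition compared with vehicle.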

Compound	growth inhibition
CN(C)C(=O)C1C2CCCC(CC2)C1C(=O)N(C)C (stereo not drawn)	20.5% (inactive)
N#CCN(CCc1ccccc1)CCc1ccccc1	-17.6% (inactive)
Cc1nc(-c2nc(C(=O)NCCC[S+](C)C)cs2)cs1	3.4% (inactive)
O=c1[nH]c(Nc2cccc(CO)c2)nc2nc[nH]c12	0.9% (inactive)
CCn1c2ccccc2c2c(-c3ccccc3)cc3c(c21)C(=O)N(c1ccccc1)C3=O	-54% (inactive)
C=C(C#N)C1OCC2OC(C)(C)OC21 (stereo not drawn)	12.3% (inactive)
COc1ccc(OC)c(/C=C/C2=C(C)C(=O)CC(c3cc(OC)ccc3OC)C2C)c1 (stereo not drawn)	8.75% (inactive)
CC(=O)OC1[C@H](OC(C)=O)C2=C(C)[C@@H](OC(C)=O)C[C@@]2(C(C)(C)O)[C@@H](OC(C)=O)[C@H]2[C@@]1(C)[C@@H](OC(C)=O)CC(OC(C)=O)[C@]21CO1 (stereo partly drawn)	7.05% (inactive)
O=C1c2ccccc2-c2nc(-c3cccs3)cc3c2c1nc1ccccc13	21.9% (inactive)
Cc1ccccc1NC(=O)C(=O)CC(=O)c1sc(Nc2ccccc2[N+](=O)[O-])nc1C	-10.3% (inactive)
CC(C)CCC[C@@H](C)[C@H]1CC[C@H]2[C@@H]3CC[C@H]4C[C@@H](CCC=C(c5cc(Cl)c(O)c(C(=O)O)c5)c5cc(Cl)c(O)c(C(=O)O)c5)CC[C@]4(C)[C@H]3CC[C@]12C	-4.2% (inactive)
Cc1cc(Cl)c(Cl)cc1NC(=O)c1c(Br)c(Br)c(Br)c(Br)c1C(=O)O	-16.1% (inactive)
COC(=O)CCSSCCC(=O)OC	-6.15% (inactive)
